DRD3 antagonist: antagonists of human D3 dopamine receptor. P35462. D3R cells, DiscoveRx beta-arrestin luminescence, antagonist mode; active compounds read low. max response, negative = inhibition, %. 360,000 tested, 2.5% active. AID 652054; in the data active = max response below about -50%; inconclusive = no clear call, values can overlap the other calls; note: % is set by controls: 0 for no effect and ±100 for the full control effect
Target sequence (P35462 whole entry, looked up): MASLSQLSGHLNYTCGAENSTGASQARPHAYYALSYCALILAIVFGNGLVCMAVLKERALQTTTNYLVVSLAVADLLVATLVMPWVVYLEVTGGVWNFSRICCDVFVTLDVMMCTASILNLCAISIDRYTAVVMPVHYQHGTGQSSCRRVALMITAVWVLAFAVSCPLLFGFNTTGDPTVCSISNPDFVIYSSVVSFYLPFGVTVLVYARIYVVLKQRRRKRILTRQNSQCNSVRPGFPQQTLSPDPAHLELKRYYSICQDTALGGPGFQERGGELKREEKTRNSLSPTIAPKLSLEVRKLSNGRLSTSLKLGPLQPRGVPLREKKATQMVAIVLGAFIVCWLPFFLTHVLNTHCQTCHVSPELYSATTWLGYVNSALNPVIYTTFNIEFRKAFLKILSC
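Cells plated overnight at 1500 cells/well, then exposed to library compounds with dopamine controls for 90 minutes at 37 degrees C. DiscoveRx reagent added for 30–60 minutes at room temperature; luminescence read, quantitative HTS format.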
DRD3 agonist: agonists of human D3 dopamine receptor; P35462; D3R DiscoveRx beta-arrestin cells, luminescence, 90 min; max activation, %; 410,000 tested, 0.58% active; AID 652048; in the data active = max activation above about 30%; note: 0% is about no effect
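Agonist-mode cell screen: cells plated at 1500/well and incubated overnight at 37 °C, then exposed to library compounds for 90 min at 37 °C. Detection reagent was added for 30–60 min at room temperature, and luminescence was read.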
Integrin act MD: activates integrin-mediated alleviation for muscular dystrophy; alpha7betagal myoblasts, beta-gal FDG fluorescence, 48 h; AID 624291; Potency, µM (highest dose often 38.3 µM), for the others: top-dose activation, actives largely listed as activators; 350,000 tested, 0.064% active; active = well fitted activation curve with a large enough effect; inconclusive = small, poorly fitted or top-dose-only effect; inactive = no such curve, though single readings can be large or run the other way;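 note: potency is the fitted concentration of half-maximal effect; 100% = response of the positive control SU9516; nearly all actives have a fitted effect of over 60% in size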
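Alpha7betagal+/- myoblasts (passage 13) were plated 16-24 hr, then exposed to compounds (1:260 dilution of DMSO stock) for 48 hours at 37C. After MPER lysis, β-galactosidase reporter activity was read as FDG fluorescence (ex 480/em 540) after 30 minutes.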
* = called active by the depositor; ? = inconclusive; . = not tested or not shown; [ ] = dose if it differs, or a comment. An excerpt weighted towards active compounds, which were near 2.9% of everything screened.

SMILES	DRD3 antagonist	DRD3 agonist	Integrin act MD
Cc1ccc(CN2CCCN(Cc3ccc(Cl)cc3)S2(=O)=O)cc1	-18	77*	7%
CN1C2CCC1C(COC(=O)c1ccccc1)C(O)C2 (stereo not drawn)	3	3	39%
O=C(CN1C(=O)CN=C(c2ccccc2)c2ccccc21)NCc1ccco1	-61*	-7	-18%
CCC1(c2ccccc2)C(=O)NC(=O)NC1=O	-116*	-7	.
COC(=O)CC1=C(C(=O)OC)C2(C(=O)Nc3c(C)cccc32)C(C#N)=C(N)O1 (stereo not drawn)	17	1	-37%
O=C1CC(=O)N(c2cccc(Cl)c2)C(=O)N1	-26	-7	16%
COC(=O)C1=C(C(=O)OC)SC2(S1)C(C(=O)OC)=C(C(=O)OC)Sc1c2ssc1=O	-96*	-10	-58%
CN1C[C@H](CNC(=O)OCc2ccccc2)C[C@@H]2c3cccc4c3c(cn4C)C[C@H]21	-117*	-49	.
CC(=NCCN1CCCCC1)c1c(O)n(Cc2ccccc2)c(=O)[nH]c1=O	-21	-7	-22%
Cc1ccc2c(c1)[C@@H]1CN(C)CC[C@@H]1N2C(=O)Nc1cccc(C(F)(F)F)c1	-13	-34	-63%
O=C(c1cc2cc(Cl)ccc2[nH]1)N1CCC2(CC1)OCCO2	-9	3	?
COC(=O)C1=C(c2cc3ccccc3s2)C[C@@H]2CC[C@H]1N2C(=O)NCc1ccccc1	-23	-5	26%
O=C1NCN(c2ccccc2)C12CCN(C(c1ccccc1)c1nnnn1Cc1ccccc1)CC2 (stereo not drawn)	?	-5	.
Oc1c(Cl)cc(Cl)cc1CN1CCN(Cc2ccccc2)CC1	-51*	-39	-14%[7.66 µM]
CCC1=C(C)C(N2CCOCC2)=NP(N2CCOCC2)(N2CCOCC2)=N1	-11	3	11%
CC(C)[C@]12CC(=O)[C@H](C)[C@H]1C2	3	15	.
CN1CCN(c2ccc(Cl)cc2N)CC1	-6	-1	-19%
COc1ccc(C2CC(=O)Oc3c2c(=O)oc2ccccc32)c(OC)c1OC (stereo not drawn)	.	-14	.
Clc1ccc2c(c1)C(OC1CN3CCC1CC3)c1ccccc1CS2 (stereo not drawn)	-28	-48	-62%
CCCN(CCC)C1Cc2cc(OC)c(OC)cc2C1	-103*	-90	.
COc1ccc(Oc2cc(NC(=O)c3nn(C)cc3[N+](=O)[O-])cc([N+](=O)[O-])c2)cc1	?	-5	-30%
CCOC(=O)[C@]12Cc3cc(C)ccc3[C@H]1N(Cc1ccccc1)C(=O)c1cc(OC)ccc12	-13	-2	.
C=CCn1c(=O)c(C=Nc2cccnc2Cl)c(O)n(CCCC)c1=O	24	1	-11%
O=C(C(=C1N(Cc2ccc(Cl)nc2)CCN1Cc1ccc(Cl)nc1)[N+](=O)[O-])C(Cl)Cl	-2	-4	-53%
Cc1ccc(C2N(c3cc(C)on3)C(=O)C3CCCN32)cc1 (stereo not drawn)	-9	2	9%
SMILES	DRD3 antagonist	DRD3 agonist	Integrin act MD
Oc1ccc(CC2(N3CCCC3)CCCCC2)cc1	-10	-3	-25%
CCOC(=O)c1cc2ccccc2n1C1CCN(Cc2ccccc2)CC1	-116*	-15	.
COc1ccc(-c2nn(CCC#N)cc2C(=O)Nc2ccccc2Cl)cc1	-7	0	4%
Cc1ccc(OC(=O)N(C)C[C@H]2OCc3cnnn3CCCC(=O)N([C@H](C)CO)C[C@@H]2C)cc1	-7	-3	15%
NC(=O)C1(N2CCCCC2)CCN(Cc2ccccc2)CC1	-68*	-29	19%
CC(C)=CCN1CC[C@@]2(C)c3cc(O)ccc3C[C@@H]1C2C (stereo partly drawn)	-58*	-48	.
CC12Nc3ccccc3C(=O)N1Cc1cnnn1-c1ccccc12 (stereo not drawn)	-9	-4	.
CC1CCN(C(CC(=O)c2ccccc2)C(=O)c2ccccc2)CC1 (stereo not drawn)	-79*	-20	-35%
O=C(C[N+]12CCC(CC1)C(CO)C2)c1ccc(Br)cc1 (stereo not drawn)	5	-9	6%
c1ccc(C2(N3CCCC3)CCCCC2)cc1	.	-22	.
CN1CCN(Cc2ccccc2Sc2ccccc2)CC1	-51*	-19	-14%
Cc1[nH]c2ccccc2c1C(=O)CN1CC=C(c2ccccc2)CC1	?	1	-9%
CN1CCN(CCOC2c3ccccc3CSc3ccc(Cl)cc32)CC1 (stereo not drawn)	-90*	-33	-27%
COc1ccc(C(CNC(=O)Cc2ccc(Cl)c(Cl)c2)N2CCCCC2)cc1 (stereo not drawn)	-67*	-34	-5%
CC(C)C[C@H]1C(=O)N2CCC[C@H]2[C@]2(O)O[C@](NC(=O)[C@@H]3C=C4c5cccc6[nH]cc(c56)C[C@H]4N(C)C3)(C(C)C)C(=O)N12	-76*	-9	.
COc1cc(CN2CCNCC2)cc(OC)c1OC	-13	2	-4%
C=C1[C@@H](C)[C@H]2[C@H](Cc3ccccc3)NC(=O)[C@]23OC(=O)/C=C/[C@H](O)CCC[C@@H](C)C/C=C/[C@H]3[C@@H]1O	182	78*	.
Cc1ccc(C(=O)N[C@@H](C)CN2C3=NC[C@H](Cc4ccccc4)N3C[C@H]2Cc2ccc(O)cc2)cc1Br	-27	-23	-39%
CCN(CCCl)c1cc(CN(C)C)cc(NC(=O)c2ccc(C(=O)Nc3cc(CN(C)C)cc(N(CC)CCCl)c3)cc2)c1	-84*	-12	-59%
COC(=O)c1c(N)n(Cc2ccc(OC)cc2)c2nc3ccccc3nc12	14	2	5%
COC(=O)C1=C(c2cc3ccccc3o2)C[C@@H]2CC[C@H]1N2C(=O)NCc1ccc(C(F)(F)F)cc1	-12	-5	3%
Cc1ccc2c(Cl)cc(Cl)c(O)c2n1	-110*	-18	-46%
COc1ccc(CCNCc2cccn2C)cc1OC	-5	-1	-10%
O=C(Cc1ccccc1)N1CCN(CC2CC3C=CC2C3)CC1 (stereo not drawn)	-23	-15	-25%
COc1ccc(C(CNC(=O)Cc2ccc(Cl)c(Cl)c2)N(C)C)cc1 (stereo not drawn)	-2	-13	17%
SMILES	DRD3 antagonist	DRD3 agonist	Integrin act MD
COc1cc2c(cc1O)CC1c3c(cc(O)c(OC)c3-2)CCN1C (stereo not drawn)	-14	-10	21%
O=C(COc1ccc(Cl)cc1)N(c1ccc(Cl)cc1)C1CN2CCC1CC2 (stereo not drawn)	9	5	-36%
O=C(Cc1ccccc1)N1CCN(CC2CC=CCC2)CC1 (stereo not drawn)	-53*	-16	21%
CC(Cc1ccccc1Sc1ccc(O)cc1)N(C)C (stereo not drawn)	-52*	-15	-25%
CC(C)(C)n1nnnc1C(c1ccccc1)N1CCC2(CC1)C(=O)NCN2c1ccccc1 (stereo not drawn)	-67*	-12	.
CC(C)=CCN1CC[C@@]2(C)c3cc(O)ccc3CC1C2C (stereo partly drawn)	?	-78	.
CC(=NCCCO)c1c(O)n(Cc2ccccc2)c(=O)[nH]c1=O	-15	-8	5%
COc1cc2cc(C(=O)N3CC(COS(C)(=O)=O)c4ccc(O)cc43)[nH]c2c(OC)c1OC (stereo not drawn)	-21	-16	-53%
O=P(Nc1ccccc1)(Oc1ccccc1)Oc1ccccc1	92	5	1%
CC(=NCCCO)c1c(O)[nH]c(=O)[nH]c1=O	4	15	-1%
Cc1cc(OCC(=O)N2CCC(C(=O)O)(c3ccccc3)CC2)c2c(C)c(C)c(=O)oc2c1	0	-21	8%

Screening results from PubChem.
